Measured values from PubChem BioAssay (NCATS).
Inconclusive results are not listed. Activity calls are given as the source filed them. Unless noted, calls follow the shape of the dose curve; as a rule, active = well fitted curve in either direction with a large enough effect (not every such curve was filed as active); inconclusive = small, poorly fitted or top-dose-only effect, or another doubt; inactive = flat fitted curve, though single readings scatter.

Experiments:
[1] = AP1 Signaling Pathway (AID 357); details: ME-180 AP-1-bla reporter, EGF-induced, beta-lactamase ratio, 5 h; at 7.69 µM (top of the series) unless noted;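 also: ME-180 reporter cells stimulated with EGF at its EC50 level; % is scaled to controls: 0 for no effect and ±100 for the full control effect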
How it was run: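 Beta-lactamase reporter under AP-1 response element, ME-180 background. Stimulus: EC50 EGF. Compound exposure 5 h, 37 °C. Detection: CCF4, 2.5 h RT, 460/530 nm. Values: AC50 from titration.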

[2] = molecular target: Cytochrome P450 1A2 (Homo sapiens) (UniProt P05177); test: p450-cyp1a2 (AID 410; calls by dose curve;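 also: -100% = full effect of reference inhibitor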)
How it was run: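 O-Demethylation of luciferin 6' methyl ether by human CYP1A2 is monitored as luciferase luminescence. Substrate sits at Km (100uM); enzyme is 20nM. Values are scaled to 57 uM furafylline as maximal inhibition.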

[3] = NFAT Signaling Pathway (AID 444); details: Jurkat NFAT-bla M1, carbachol, beta-lactamase ratio, 5 h; at 7.69 µM (top of the series) unless noted;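 also: carbachol stimulus at about its EC50 of 1 µM final; % is scaled to controls: 0 for no effect and ±100 for the full control effect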
How it was run: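 Jurkat cells with NFAT-driven β-lactamase reporter and co-expressed M1 receptor, stimulated with carbachol (final 1 uM, ~EC50), compound titration, 5 h at 37 °C. CCF4 loaded 1 h at RT; 460/530 nm ratio gave %activity and AC50.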

[4] = Stat Signaling Pathway (AID 446); details: ME-180 (cervical carcinoma) SIE beta-lactamase reporter, IL-6 stimulated, 5 h; at 7.69 µM (top of the series) unless noted;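 also: ME-180 cervical cancer cells given 40 pM IL-6 alongside compound; SIE-controlled beta-lactamase reporter measured as 460/530 nm FRET emission ratio; % is scaled to controls: 0 for no effect and ±100 for the full control effect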
How it was run: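 Emission at 460 and 530 nm (excitation 405 nm) reports SIE-controlled beta-lactamase in ME-180 cells. Cells received compound with 40 pM IL-6 for 5 hrs at 37 C; data scaled between 300 pM IL-6 and 125 nM JAK-inhibitor controls.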

[5] = molecular target: Glucocorticoid receptor (Homo sapiens) (UniProt P04150); test: GR-GFP Redistribution (AID 450;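 active = compounds whose dose series gives a full or clear partial fitted curve of increased nuclear translocation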; also: potency is read from the fitted curve at half-maximal effect); details: U2OS GR-GFP nuclear translocation, laser cytometry, 2 h
[6] = molecular target: Glucocorticoid receptor (Homo sapiens) (UniProt P04150); test: GR-EFC Redistribution (AID 451; calls by dose curve; also: potency is read from the fitted curve at half-maximal effect); details: CHO-K1 GR-EFC translocation, beta-gal luminescence, 2 h
How it was run: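 CHO-K1 cells expressing nuclear EA and GR-ED fragments of b-gal; compounds titrated up to 46 uM final, 2 h at 37 C. GR nuclear translocation read as complemented b-gal luminescence after 1 h RT detection.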

[7] = molecular target: Mitogen-activated protein kinase 10 (Mus musculus) (UniProt Q61831); test: JNK3 AlphaScreen Assay (AID 530);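 also: kinase came from lysate of stimulated human HepG2 cells; signal reports phosphorylation of biotinylated GST-cJun 1-79 at Ser73 with 10 µM ATP; % is scaled to controls: 0 for no effect and ±100 for the full control effect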
How it was run: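 Activity was read by AlphaScreen after JNK3-containing HepG2 lysate (cytokine pre-activated) phosphorylated biotinylated GST-cJun with 10 uM ATP at room temperature. Phospho-Ser73 cJun antibody with Protein-A acceptor beads provided detection.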

[8] = molecular target: 3',5'-cyclic-AMP phosphodiesterase 4B (Homo sapiens) (UniProt Q07343); test: qHTS Assay for Inhibitors of PDE-IV (AID 607; active = well fitted activation curve with a large enough effect in the main read-out, with a control signal flat, not every such curve was filed as active; also: % of control where 0% means no effect)
How it was run: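 The readout is membrane depolarisation from a cAMP-sensing CNG channel, detected with a potential dye at ex 535/em 590. Cells were HEK293-derived (endogenous PDE-IV) at 1000 cells/well, titrated up to 22.9 uM final.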

[9] = molecular target: Guanine nucleotide-binding protein G(i) subunit alpha-1 (Homo sapiens) (UniProt P63096); test: qHTS Assay for Inhibitors of RGS12 GoLoco Motif Activity (Green Fluorophore) (AID 879; active = well fitted curve in the direction sought with a large enough effect; an effect the other way counts as inactive or inconclusive;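 also: 0% = labeled peptide with Gαi1 and full inhibition = labeled peptide alone without protein; negative values mean loss of peptide binding seen as reduced polarization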)
How it was run: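 A drop in FITC polarization marked displacement of the FITC-tagged RGS12 GoLoco peptide (10 nM) from Gαi1 (50 nM). Compounds were incubated 10 min at room temperature in Tris pH 7.5 buffer containing 150 mM NaCl, 0.1 mM GDP and 0.05% NP40; unlabeled peptide titration served as control.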

[10] = molecular target: Cytochrome P450 2D6 (Homo sapiens) (UniProt P10635); test: qHTS Assay for Inhibitors and Substrates of Cytochrome P450 2D6 (AID 891; active = well fitted curve in the direction sought with a large enough effect; an effect the other way counts as inactive or inconclusive;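 also: luciferin methyl ether substrate demethylated by CYP2D6 with NADPH regeneration; % is scaled to controls: 0 for no effect and ±100 for the full control effect; nearly all actives have a fitted effect of over 60% in size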)
How it was run: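 Luminescent read-out of luciferin formed by 5 nM human CYP2D6 demethylating 30 uM Luciferin-ME EGE (Km level) over 60 min at room temperature after NADPH regeneration addition. Data normalized to full inhibition by 1.43 uM quinidine.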

[11] = molecular target: Cytochrome P450 2C19 (Homo sapiens) (UniProt P33261); test: qHTS Assay for Inhibitors and Substrates of Cytochrome P450 2C19 (AID 899; active = well fitted curve in the direction sought with a large enough effect; an effect the other way counts as inactive or inconclusive; also: % is scaled to controls: 0 for no effect and ±100 for the full control effect; nearly all actives have a fitted effect of over 60% in size)
How it was run: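 Luminescent read-out of luciferin formed from Luciferin-H EGE (10uM, equal to KM). Enzyme 5nM in 50mM KPO4; compound added, 10 min at 37C, then NADPH regenerating system for 60 min at 37C. Full inhibition defined by 57uM ketoconazole.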

[12] = qHTS Assay for Identification of Small Molecule Agonists for Thrombopoietin (TPO) Signaling Pathway (AID 917; active = well fitted curve in the direction sought with a large enough effect; an effect the other way counts as inactive or inconclusive; also: % is scaled to controls: 0 for no effect and ±100 for the full control effect)
How it was run: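 Luciferase reporter (Glycoprotein IIb promoter) in IL-3-deprived Ba/F3 cells carrying human TPO receptor; compounds co-added with 26 pM TPO, incubated 24 h, 37 C. Steadylite luminescence measured after 10 min.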

[13] = molecular target: Muscarinic acetylcholine receptor M1 (Rattus norvegicus) (UniProt P08482); test: qHTS Assay for Antagonists of Acetylcholine Muscarinic M1 Receptor: Measurement of IP-One Response (AID 944; active = well fitted curve in the direction sought with a large enough effect; an effect the other way counts as inactive or inconclusive; also: nearly all actives have a fitted effect of over 75% in size)
How it was run: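 Antagonist mode with rat M1 receptor transfected into CHO cells. Compound is added first for 10 min, carbachol at its EC80 follows for 30 min, and lysis reagents then allow TR-FRET detection of accumulated IP1.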

[14] = molecular target: Pyruvate kinase (Leishmania mexicana) (UniProt Q27686); test: qHTS Validation Assay for Inhibitors of Leishmania Mexicana Pyruvate Kinase (AID 945; active = well fitted curve in the direction sought with a large enough effect; an effect the other way counts as inactive or inconclusive;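 also: 0% = DMSO only neutral control wells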)
How it was run: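 Substrate mix (0.5 mM PEP, 0.1 mM ADP, 7 mM MgCl2, 50 mM KCl, pH 7.2 imidazole) received compound by pin tool, then 0.2 nM LmPYK E451W. After 1 h at room temperature, PKLight was added and luminescence measured.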

[15] = molecular target: Pyruvate kinase PKM (Homo sapiens) (UniProt P14618); test: qHTS Assay for Activators of Human Muscle Pyruvate Kinase (AID 954; active = well fitted curve in the direction sought with a large enough effect, not every such curve was filed as active;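 also: 0% = uninhibited enzyme and -100% = no enzyme or full thiadiazolimine inhibition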)
How it was run: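 PKM2, human, >95% pure, 0.1 nM; PEP 0.5 mM (Km), ADP 0.1 mM; 50 mM imidazole pH 7.2, 50 mM KCl, 0.01% Tween 20, 0.05% BSA; 1 h RT; luciferase luminescence readout.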

[16] = molecular target: Alpha-galactosidase A (Homo sapiens) (UniProt P06280); test: Counterscreen for Glucocerebrosidase Inhibitors: qHTS Assay for Human alpha-Galactosidase at pH 4.5 (AID 992; active = well fitted curve in the direction sought with a large enough effect; an effect the other way counts as inactive or inconclusive; also: 0% is about no effect)
How it was run: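 Fluorogenic 4-MU alpha-D-galactoside (80 uM) hydrolysis, 2 nM enzyme, pH 4.5 citrate buffer + 0.005% Tween-20; 20 min RT; NaOH/glycine pH 10 stop; Ex365/Em440. Compounds titrated 0.7 nM–77 uM; Hill-equation AC50.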

[17] = molecular target: alpha-glucosidase (Oryza sativa, rice) (UniProt Q653V4); test: Counterscreen for Glucocerebrosidase Inhibitors: qHTS Assay for Rice alpha-Glucosidase at pH 5.0 (AID 997; active = well fitted curve in the direction sought with a large enough effect; an effect the other way counts as inactive or inconclusive;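 also: 0% = full activity with enzyme and -100% = basal without enzyme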)
How it was run: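 Endpoint fluorogenic assay at pH 5.0: compounds (0.7 nM to 77 uM) titrated against 4 nM rice enzyme and 400 uM 4-MU-alpha-glucoside for 20 min at room temperature; NaOH/glycine stop, read ex 365/em 440 nm, Hill-fitted AC50.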

Chain of Glucocorticoid receptor (Homo sapiens) (P04150 whole entry, looked up, the tested form may be a part): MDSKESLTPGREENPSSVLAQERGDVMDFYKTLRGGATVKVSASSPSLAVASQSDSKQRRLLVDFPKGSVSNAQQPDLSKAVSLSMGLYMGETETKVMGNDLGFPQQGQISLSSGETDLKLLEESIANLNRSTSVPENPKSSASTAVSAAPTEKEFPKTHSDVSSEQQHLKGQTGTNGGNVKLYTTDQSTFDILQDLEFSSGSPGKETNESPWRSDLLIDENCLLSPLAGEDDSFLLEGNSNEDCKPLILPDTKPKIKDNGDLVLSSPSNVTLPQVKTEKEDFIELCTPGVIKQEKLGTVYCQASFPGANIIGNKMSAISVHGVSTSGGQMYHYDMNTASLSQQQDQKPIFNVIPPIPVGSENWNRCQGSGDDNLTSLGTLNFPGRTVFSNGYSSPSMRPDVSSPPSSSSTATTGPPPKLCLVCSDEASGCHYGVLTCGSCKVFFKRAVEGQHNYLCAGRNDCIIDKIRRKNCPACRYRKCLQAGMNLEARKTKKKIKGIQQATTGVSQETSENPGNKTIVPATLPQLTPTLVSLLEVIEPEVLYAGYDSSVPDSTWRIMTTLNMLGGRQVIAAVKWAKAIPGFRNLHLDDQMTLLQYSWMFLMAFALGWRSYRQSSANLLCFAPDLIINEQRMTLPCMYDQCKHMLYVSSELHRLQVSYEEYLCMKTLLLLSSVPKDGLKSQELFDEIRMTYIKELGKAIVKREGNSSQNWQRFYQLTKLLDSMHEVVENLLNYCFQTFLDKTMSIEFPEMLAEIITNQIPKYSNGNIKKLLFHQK
Chain of 3',5'-cyclic-AMP phosphodiesterase 4B (Homo sapiens) (Q07343 whole entry, looked up): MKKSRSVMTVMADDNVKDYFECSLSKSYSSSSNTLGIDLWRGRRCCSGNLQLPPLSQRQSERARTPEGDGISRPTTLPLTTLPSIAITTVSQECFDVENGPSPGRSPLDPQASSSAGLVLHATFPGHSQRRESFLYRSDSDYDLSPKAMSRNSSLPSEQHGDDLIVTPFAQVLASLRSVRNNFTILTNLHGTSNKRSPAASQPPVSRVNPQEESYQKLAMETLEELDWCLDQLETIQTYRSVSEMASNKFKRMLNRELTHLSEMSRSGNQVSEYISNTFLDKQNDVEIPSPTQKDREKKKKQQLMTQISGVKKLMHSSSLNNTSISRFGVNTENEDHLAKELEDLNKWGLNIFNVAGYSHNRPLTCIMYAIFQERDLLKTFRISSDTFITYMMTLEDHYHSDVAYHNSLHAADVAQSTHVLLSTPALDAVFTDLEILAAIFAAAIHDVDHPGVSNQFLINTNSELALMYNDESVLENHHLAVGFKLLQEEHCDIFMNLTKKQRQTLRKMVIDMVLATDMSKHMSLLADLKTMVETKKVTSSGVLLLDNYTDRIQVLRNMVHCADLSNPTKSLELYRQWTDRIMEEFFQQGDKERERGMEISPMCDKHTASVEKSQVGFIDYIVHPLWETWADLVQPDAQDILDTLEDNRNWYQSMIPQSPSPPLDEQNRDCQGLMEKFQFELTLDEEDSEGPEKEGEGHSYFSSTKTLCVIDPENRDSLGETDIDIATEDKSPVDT
Chain of Cytochrome P450 1A2 (Homo sapiens) (P05177 whole entry, looked up): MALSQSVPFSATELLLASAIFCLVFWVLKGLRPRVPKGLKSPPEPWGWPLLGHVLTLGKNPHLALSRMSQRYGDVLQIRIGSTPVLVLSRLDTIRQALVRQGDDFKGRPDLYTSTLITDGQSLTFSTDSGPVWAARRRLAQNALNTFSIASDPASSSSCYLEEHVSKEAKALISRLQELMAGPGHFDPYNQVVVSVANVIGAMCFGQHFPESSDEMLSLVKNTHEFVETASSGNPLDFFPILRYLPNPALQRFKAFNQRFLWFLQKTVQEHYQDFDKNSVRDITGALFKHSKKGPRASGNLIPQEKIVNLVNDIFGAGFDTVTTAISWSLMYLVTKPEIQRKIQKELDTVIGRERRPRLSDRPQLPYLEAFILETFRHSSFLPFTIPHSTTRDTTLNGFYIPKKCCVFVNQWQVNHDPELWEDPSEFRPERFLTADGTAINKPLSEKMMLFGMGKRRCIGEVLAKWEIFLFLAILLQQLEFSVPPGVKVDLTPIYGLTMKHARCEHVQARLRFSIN
Chain of Cytochrome P450 2D6 (Homo sapiens) (P10635 whole entry, looked up): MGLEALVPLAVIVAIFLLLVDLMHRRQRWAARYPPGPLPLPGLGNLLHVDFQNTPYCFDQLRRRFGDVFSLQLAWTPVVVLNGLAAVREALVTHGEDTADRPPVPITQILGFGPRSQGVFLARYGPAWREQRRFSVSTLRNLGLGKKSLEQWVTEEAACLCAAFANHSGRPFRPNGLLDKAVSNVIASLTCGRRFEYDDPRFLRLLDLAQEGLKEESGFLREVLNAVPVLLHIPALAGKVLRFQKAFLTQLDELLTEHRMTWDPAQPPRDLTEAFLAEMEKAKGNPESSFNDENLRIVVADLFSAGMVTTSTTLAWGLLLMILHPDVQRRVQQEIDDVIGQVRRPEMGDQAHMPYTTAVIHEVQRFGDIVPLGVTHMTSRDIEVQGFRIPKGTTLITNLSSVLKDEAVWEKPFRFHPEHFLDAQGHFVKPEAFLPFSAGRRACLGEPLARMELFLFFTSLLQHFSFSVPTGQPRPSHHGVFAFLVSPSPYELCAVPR
Chain of Pyruvate kinase PKM (Homo sapiens) (P14618 whole entry, looked up): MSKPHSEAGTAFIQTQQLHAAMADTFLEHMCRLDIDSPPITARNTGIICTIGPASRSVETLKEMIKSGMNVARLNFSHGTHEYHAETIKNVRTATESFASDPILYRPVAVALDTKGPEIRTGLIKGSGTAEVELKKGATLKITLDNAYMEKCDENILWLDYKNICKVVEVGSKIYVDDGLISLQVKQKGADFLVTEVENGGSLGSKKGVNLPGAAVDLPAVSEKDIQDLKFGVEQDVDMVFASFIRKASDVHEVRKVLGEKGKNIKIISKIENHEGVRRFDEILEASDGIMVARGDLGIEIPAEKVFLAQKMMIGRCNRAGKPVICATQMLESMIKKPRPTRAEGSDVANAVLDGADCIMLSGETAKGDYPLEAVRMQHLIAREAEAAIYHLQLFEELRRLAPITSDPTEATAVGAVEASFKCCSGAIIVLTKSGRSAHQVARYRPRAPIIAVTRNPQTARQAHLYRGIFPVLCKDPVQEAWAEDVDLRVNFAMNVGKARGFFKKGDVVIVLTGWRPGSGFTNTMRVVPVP
Chain of Pyruvate kinase (Leishmania mexicana) (Q27686 2-499 E452W): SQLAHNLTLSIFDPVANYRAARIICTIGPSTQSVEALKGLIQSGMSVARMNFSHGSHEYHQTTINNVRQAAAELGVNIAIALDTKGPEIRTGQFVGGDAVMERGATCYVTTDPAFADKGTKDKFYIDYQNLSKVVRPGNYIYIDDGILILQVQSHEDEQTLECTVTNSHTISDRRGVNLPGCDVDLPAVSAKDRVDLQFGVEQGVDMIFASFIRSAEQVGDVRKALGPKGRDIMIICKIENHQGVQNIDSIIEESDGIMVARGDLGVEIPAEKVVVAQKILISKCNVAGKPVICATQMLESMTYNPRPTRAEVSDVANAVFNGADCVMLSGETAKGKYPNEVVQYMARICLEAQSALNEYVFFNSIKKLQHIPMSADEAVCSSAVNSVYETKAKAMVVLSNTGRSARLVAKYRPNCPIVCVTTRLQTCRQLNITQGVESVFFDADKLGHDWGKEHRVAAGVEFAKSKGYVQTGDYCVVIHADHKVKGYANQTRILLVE
Chain of Muscarinic acetylcholine receptor M1 (Rattus norvegicus) (P08482 whole entry, looked up): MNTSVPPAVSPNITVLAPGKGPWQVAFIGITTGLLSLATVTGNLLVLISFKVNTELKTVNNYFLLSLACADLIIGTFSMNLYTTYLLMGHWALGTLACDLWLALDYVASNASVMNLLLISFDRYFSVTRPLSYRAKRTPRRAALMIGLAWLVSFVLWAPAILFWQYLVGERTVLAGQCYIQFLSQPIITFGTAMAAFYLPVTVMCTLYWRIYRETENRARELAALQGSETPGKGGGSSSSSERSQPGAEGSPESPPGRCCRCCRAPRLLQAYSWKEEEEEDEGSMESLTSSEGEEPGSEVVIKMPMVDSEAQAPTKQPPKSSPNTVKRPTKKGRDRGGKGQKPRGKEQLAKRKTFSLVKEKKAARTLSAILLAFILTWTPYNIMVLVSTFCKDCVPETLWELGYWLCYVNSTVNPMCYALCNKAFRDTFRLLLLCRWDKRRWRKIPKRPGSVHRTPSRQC
Chain of Alpha-galactosidase A (Homo sapiens) (P06280 whole entry, looked up): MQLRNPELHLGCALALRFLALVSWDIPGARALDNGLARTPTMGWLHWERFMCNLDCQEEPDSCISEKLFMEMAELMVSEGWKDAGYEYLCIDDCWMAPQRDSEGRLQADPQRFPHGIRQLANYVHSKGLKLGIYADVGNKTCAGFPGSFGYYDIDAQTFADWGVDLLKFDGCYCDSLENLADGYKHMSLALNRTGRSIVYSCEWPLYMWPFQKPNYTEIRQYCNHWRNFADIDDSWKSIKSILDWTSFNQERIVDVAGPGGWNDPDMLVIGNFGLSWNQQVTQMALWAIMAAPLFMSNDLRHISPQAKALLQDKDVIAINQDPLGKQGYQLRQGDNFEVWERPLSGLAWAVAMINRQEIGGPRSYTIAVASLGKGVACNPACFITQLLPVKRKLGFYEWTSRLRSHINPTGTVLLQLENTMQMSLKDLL
Chain of Guanine nucleotide-binding protein G(i) subunit alpha-1 (Homo sapiens) (P63096 whole entry, looked up): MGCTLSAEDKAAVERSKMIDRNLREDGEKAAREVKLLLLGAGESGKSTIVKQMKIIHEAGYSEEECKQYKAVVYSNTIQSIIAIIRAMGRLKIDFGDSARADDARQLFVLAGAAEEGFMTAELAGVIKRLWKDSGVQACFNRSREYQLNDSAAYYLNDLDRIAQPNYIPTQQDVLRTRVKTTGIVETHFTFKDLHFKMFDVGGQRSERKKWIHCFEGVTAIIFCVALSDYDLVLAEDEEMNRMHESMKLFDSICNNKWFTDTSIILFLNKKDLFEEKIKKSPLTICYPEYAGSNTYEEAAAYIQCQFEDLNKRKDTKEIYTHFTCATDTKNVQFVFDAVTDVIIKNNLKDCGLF

Nc1ccc(C(=O)C[C@H](N)C(=O)O)cc1O
inactive: activity change, negative = inhibition [1] 8.27% | Potency [2] | activity change, negative = inhibition [3] -4.19% | activity, negative = inhibition [4] 6.37% | Potency [5] > 46 µM | Potency [6] > 9.22 µM | Potency [7] | Potency [8]

CC(C)/C(=N/[N+](C)(C)C)c1ccccc1
inactive: activity change, negative = inhibition [1] 3.83% | activity change, negative = inhibition [2] -16.2% [at 2.29 µM] | activity change, negative = inhibition [3] -1.16% | activity, negative = inhibition [4] 0.141% | Potency [5] > 46 µM | Potency [6] > 9.22 µM | Potency [7] | Potency [8]

CN1C[C@H](c2ccccc2)C(O)([C@]2(c3ccccc3)CN(C)C[C@@H](c3ccccc3)C2=O)[C@H](c2ccccc2)C1 (stereo partly drawn)
inactive: activity change, negative = inhibition [1] 0.442% | Potency [2] | activity change, negative = inhibition [3] -6.86% | activity, negative = inhibition [4] 10% | Potency [5] > 46 µM | Potency [6] > 9.22 µM | Potency [7] | Potency [8]

CSc1nc(N)c2ncn([C@@H]3O[C@@H](COP(=O)(O)OP(=O)(O)OP(=O)(O)O)[C@@H](O)[C@H]3O)c2n1
inactive: activity change, negative = inhibition [1] 18.4% [at 38 µM] | Potency [2] | activity change, negative = inhibition [3] 0.479% [at 38 µM] | activity, negative = inhibition [4] -1.18% [at 38 µM] | Potency [5] > 46 µM | Potency [6] > 46 µM | Potency [7] | Potency [8] | outcome [9] | Potency [10] | Potency [11] | outcome [12] | Potency [13] | outcome [14] | outcome [15] | outcome [16] | Potency [17]

O=C(O)CCSc1ncnc2nc[nH]c12
inactive: activity change, negative = inhibition [1] 15.6% | Potency [2] | activity change, negative = inhibition [3] 1.77% | activity, negative = inhibition [4] 0.335% | Potency [5] > 46 µM | Potency [6] > 9.22 µM | Potency [7] | Potency [8]

C[N+]1(NCC[N@@+]2(C)CCc3ccccc3C2)CCCCC1
inactive: activity change, negative = inhibition [1] -4.59% | Potency [2] | activity change, negative = inhibition [3] -23.2% | activity, negative = inhibition [4] 7.24% | Potency [5] > 46 µM | Potency [6] > 9.22 µM | Potency [7] | Potency [8]

O=C1C=C(N2CCN(c3ccccn3)CC2)C(=O)c2c(O)ccc(O)c21
inactive: activity, negative = inhibition [4] -4.42% | Potency [5] > 46 µM | Potency [6] > 9.22 µM | Potency [8]

N#CCCn1c(=O)c(-c2ccccc2)nc2cnc(N3CCNCC3)nc21
inactive: Potency [5] > 9.22 µM | Potency [6] > 46 µM | Potency [7] | Potency [8]

CC(=O)C=NCC(=O)O
inactive: activity change, negative = inhibition [1] -0.671% | Potency [2] | activity change, negative = inhibition [3] 3.49% | activity, negative = inhibition [4] -0.18% | Potency [5] > 46 µM | Potency [6] > 9.22 µM | Potency [7] | Potency [8]
